Rows were chosen to be rich in hits. Some 11% of all compounds tested hit in one or more screens of this group.
Tau FP inhib: tau fibrillization inhibition (FP); 280,000 compounds, 0.39% hits; P10636; K18 P301L tau heparin fibrillization, Alexa594 FP, 6 h; Potency, µM (doses to about 57.7 µM), for the others: top-dose activity, negative = inhibition, usual class: inhibitors; note: potency is the fitted concentration of half-maximal effect; nearly all actives have a fitted effect of over 55% in size
Target sequence (P10636 561-689 P618L limits assumed): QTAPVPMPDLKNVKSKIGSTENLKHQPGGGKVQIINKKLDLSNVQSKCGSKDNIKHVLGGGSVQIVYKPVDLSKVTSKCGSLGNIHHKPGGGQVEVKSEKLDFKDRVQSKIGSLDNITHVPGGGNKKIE
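Read-out: fluorescence polarization of Alexa 594-labeled tau (0.24 uM), 555 nm excitation, 632 nm emission. Mixtures held 15 uM unlabeled K18 P301L, compound and 20 uM heparin, pH 7 acetate buffer, incubated 6 hr at 37 C.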
Coupling enz: coupling enzyme interference in Giardia aldolase counter-screen; 290,000 compounds, 0.67% hits; coupling enzyme system counterscreen, AmpLite Red fluorescence; activity change, negative = inhibition, % at 58.2 µM, hits read low; in the data active = activity change below about -30%
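Activity here indicates interference with the coupling reaction, not aldolase inhibition. Compounds at 57.5 uM final met coupling enzymes for 10 min at RT; substrate and AmpLite Red detection followed, with a 525/598 nm fluorescence read after 20 min.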
Sfp PPTase inh: inhibitors of Bacillus subtilis Sfp phosphopantetheinyl transferase | Q9F4F7 | Biochemical Sfp PPTase activity, qHTS | Potency, µM, for the others: largest response in the series, negative = inhibition, actives largely listed as inhibitors | 310,000 compounds, 3.5% hits;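 note: the enzyme is Sfp with the accession as filed and its product quenches rhodamine fluorescence; potency is the fitted concentration of half-maximal effect; 0% = enzyme reaction without inhibitor and -100% = no enzyme wells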
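Sfp 15 nM + cpd, 15 min RT; start w/ rhodamine-CoA 5 uM, BHQ-2-YbbR 12.5 uM (final); 50 mM Hepes pH 7.6, 10 mM MgCl2, 0.01% NP-40, 0.01% BSA; read 525/598 nm at 0 and 30 min.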
Tau fluor counter: counter-screen for tau fibril formation inhibitors; tau K18 P301L Alexa594 fluorescence, heparin fibrillization; Potency, µM (top dose mostly 57.7 µM), for inactives: top-dose activity change, negative = decrease; 280,000 compounds, 0.93% hits; AID 1463; note: potency is the fitted concentration of half-maximal effect; nearly all actives have a fitted effect of over 55% in size
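Human K18 P301L tau (15 uM unlabeled plus 0.24 uM Alexa 594-labeled, final) in 100 mM sodium acetate pH 7 was mixed with compound and 20 uM heparin and incubated 6 hr at 37 C.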
G9a block: inhibitors of human histone lysine methyltransferase G9a. Q96KQ7. Potency, µM (highest dose often 102 µM), for inactives: at the highest dose activity, negative = inhibition, hits mostly inhibitors. G9a H3K9 monomethylation, AlphaScreen, 2 h. AID 504332. 350,000 compounds, 8.8% hits; note: potency is the fitted concentration of half-maximal effect; nearly all actives have a fitted effect of over 75% in size
Target sequence (Q96KQ7 913-1193 limits assumed): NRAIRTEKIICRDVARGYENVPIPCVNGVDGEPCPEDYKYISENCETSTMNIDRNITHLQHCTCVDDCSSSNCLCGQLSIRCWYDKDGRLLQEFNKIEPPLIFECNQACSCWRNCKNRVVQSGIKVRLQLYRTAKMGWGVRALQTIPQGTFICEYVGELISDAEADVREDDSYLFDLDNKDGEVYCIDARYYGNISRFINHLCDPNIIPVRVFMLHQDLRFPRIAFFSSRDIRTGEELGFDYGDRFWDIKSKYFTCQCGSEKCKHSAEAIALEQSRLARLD
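G9a (20 nM) was preincubated 15 min with compound, then reacted 2 h at room temperature with 500 nM biotin-H3K9 peptide and 20 µM SAM. Monomethyl-H3K9 detected by AlphaScreen using anti-H3K9me1 antibody.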
Tau fibril ThT: tau fibrillization inhibition (ThT binding); P10636; 270,000 compounds, 2.1% hits; recombinant tau K18 P301L (four-repeat tau fragment), heparin-induced fibrillization, ThT fluorescence; AID 1460; Potency, µM (top dose mostly 57.4 µM), inactives show at the top dose activity, negative = inhibition, actives largely listed as inhibitors; note: potency is the fitted concentration of half-maximal effect; nearly all actives have a fitted effect of over 55% in size
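Tau K18 P301L fragment (15 uM unlabeled plus 0.24 uM Alexa 594-labeled) in 100 mM sodium acetate pH 7 with compound, fibrillization induced by 20 uM heparin for 6 hr at 37 C. Thioflavin T (30 uM) added, fluorescence read after 1 hr (ex 450, em 510 nm).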
An asterisk follows results filed as active; ? = inconclusive; . = no result shown; [ ] = remark or other dose. Unless noted, calls come from the whole dose curve; as a rule, active = well fitted curve in the direction sought with a large enough effect; inconclusive = small, poorly fitted or top-dose-only effect, or another doubt; inactive = no such curve, though single readings can be large; an effect the other way counts as inactive or inconclusive. Unless noted, % is set by controls: 0 for no effect and ±100 for the full control effect.

SMILES	Tau FP inhib	Coupling enz	Sfp PPTase inh	Tau fluor counter	G9a block	Tau fibril ThT
CCOC(=O)N1CCC(NC(=O)c2ccc3c(c2)N(Cc2ccccc2C)C(=O)c2ccccc2S3=O)CC1 (stereo not given)	9%	.	.	-15%	2%[59 µM]	-11%
COC(=O)c1c(NC(=O)CCCC(=O)O)sc2c1CCC2	-6%	6	15%	-7%	33%[2.33 µM]	-9%
COC(=O)c1c(NC(=O)CCNCc2ccco2)sc2c1CCC2	-1%	3	-22%	-14%	22µM*	-13%
Cn1cccc1Cc1nnc(SCC(=O)NCc2ccco2)n1-c1ccc(F)cc1	0%	0	-20%	-2%	?	?
CC(C)Sc1nc(N)c2c3c(sc2n1)CN(C)CC3	-12%	1	5%	-8%	3.2µM*	-18%
O=S(=O)(NN1CCOCC1)c1ccc(Br)cc1	.	-4	1%	.	0.4µM*	.
C=CCNc1nc2c3ccccc3n(C(C)=O)c2s1	?	-23	79µM*	?	32µM*	28µM*
CC1CN(c2cc(=O)n(-c3ccccc3)c(=O)[nH]2)CC(C)O1 (stereo not given)	0%	-1	6%	3%	40µM*	-4%
CC(=O)c1ccccc1Oc1cc(NN2CCCCC2)c([N+](=O)[O-])cc1[N+](=O)[O-]	.	4	5%	.	28µM*	.
O=C(CNc1cccc2ccccc12)N/N=C/C=C/c1ccco1	10%	-5	-12%	16µM*[quencher]	20µM*	?
Cc1ccc(S(=O)(=O)Nc2ccccc2C(O)c2ccccc2)cc1 (stereo not given)	.	-12	8%	.	4%[0.501 µM]	.
CCc1cc2c(cc3c(=O)n(CC(=O)N4CCN(c5cccc(C)c5C)CC4)nc(CC)n32)s1	-13%	.	.	-15%	-6%[59 µM]	-17%
Cc1cc(F)ccc1S(=O)(=O)Nc1ccc(O)c(Sc2ncn[nH]2)c1	.	-11	?	.	40µM*	.
CCN(CC)CCN(C(=O)c1ccc(C(=O)OC)cc1)c1nc2ccc(Cl)cc2s1	2%	.	.	-1%	-34%[59 µM]	5%
COc1ccc(NC(=O)CN2C(=O)C(C)(C)c3cc(S(=O)(=O)N4CCCCC4)ccc32)cc1Cl	?	.	.	?	-4%[59 µM]	12%
Cc1ccc(C)c(-c2cc(C(=O)Nc3cccnc3)c3ccccc3n2)c1	.	-4	3%	.	?	.
O=C(CSc1nnc(-c2cccs2)n1Cc1ccco1)Nc1ccc2c(c1)OCO2	5%	4	?	-21%	-41%[12.7 µM]	-10%
CCC(C)(C)c1ccc(OCCCC[n+]2cccc(C)c2)c(C(C)(C)CC)c1	4%	0	32µM*	-10%	?	?
CCc1ccc(N2CSC3=C(C#N)C(c4cccs4)CC(=O)N3C2)cc1 (stereo not given)	?	-18	2.5µM*	-19%	?	13µM*
COc1cc2c3nnc(-c4ccc(F)cc4)c-3cn(Cc3cccc(F)c3)c2cc1OC	-1%	2	45µM*	-18%	45µM*	-6%
CCc1cccc2nc3c(c([Si](C)(C)C)c12)Cn1c-3cccc1=O	-2%	-5	-20%	-12%	.	?
CNc1cc(CSC)nc(SCc2ccc(Cl)c(Cl)c2)n1	-18%	.	15%	-28%	32µM*	-12%
COc1cccc(C(=O)CC(C#N)c2ccc(F)cc2)c1 (stereo not given)	.	1	10%	.	50%	.
Nc1ccc2nn(-c3cc([N+](=O)[O-])ccc3O)nc2c1	.	0	-6%	.	40µM*	.
Cc1ccc(NC(=O)CSc2nccn2Cc2ccco2)c(C)c1	.	1	-7%	.	.	.

Bioassay records deposited in PubChem BioAssay by National Center for Advancing Translational Sciences (NCATS).
